# Results taken from the supplement of paper PMC12297408.
# Counter-ions that a name gives are not always drawn.
# Test system: Plasmodium falciparum NF54/iGP1_RE9H ulg8 stage V gametocytes
# Assay: gametocyte viability (luciferase signal relative to DMSO control) (% of DMSO control); higher = less gametocytocidal activity, active = 50 or less
# Conditions: exposure time: 72 h
# Description: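 Synchronous P. falciparum NF54/iGP1_RE9H ulg8 mature stage V gametocytes (day 12) were exposed to Cayman Epigenetics Screening Library compounds at 10 µM or 1 µM for 72 h at 37 °C. Viability was read as RE9H luciferase bioluminescence, normalised to DMSO plate controls (100%); 50 µM methylene blue was the positive control.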
Structure (SMILES),gametocyte viability (concentration: 1 µM),gametocyte viability (concentration: 10 µM)
Nc1ncn([C@H]2C[C@H](O)[C@@H](CO)O2)c(=O)n1 [Decitabine],90.6 (inactive),90 (inactive)
Cc1noc(C)c1-c1ccc(-c2nc3cnccn3c2NC(C)(C)C)cc1,84.1 (inactive),64.8 (inactive)
Nc1cc(F)ccc1NC(=O)/C=C/c1cnn(C/C=C/c2ccccc2)c1,98 (inactive),91.8 (inactive)
O=C(O)c1ccc(O)c2ncccc12,90.6 (inactive),84.3 (inactive)
COc1ccc(S(=O)(=O)ON=C2C=C(C)C(=O)C(C)=C2)cc1,87.3 (inactive),43.2 (active)
O=C(CCCCCCC(=O)Nc1cccnc1)NO [Pyroxamide],90.7 (inactive),63.8 (inactive)
Cc1ccc(NC2=CC(=O)c3sc(C)nc3C2=O)cc1 [Ryuvidine],59.2 (inactive),19.2 (active)
O=c1oc2c(O)c(O)cc3c(=O)oc4c(O)c(O)cc1c4c23 [Ellagic Acid],101 (inactive),95.3 (inactive)
CCCCCOc1ccc(/C=C\c2cccc(O)c2C(=O)O)cc1,87.3 (inactive),88.4 (inactive)
CCCCNNC(=O)c1ccc(Br)cc1,84 (inactive),56.1 (inactive)
O=C(CCCCCCC(=O)NO)NO [Suberohydroxamic Acid],106 (inactive),87.9 (inactive)
COc1cc2c(NC3CCN(C)CC3)nc(N3CCCN(C)CC3)nc2cc1OCCCN(C)C,89.8 (inactive),84 (inactive)
COc1cc(Br)c(Nc2nc(-c3c(C)nc4ncccn34)cs2)c(Br)c1,94.5 (inactive),93.6 (inactive)
Cn1cc(CCn2cnc(-c3cnn(C)c3)c2-c2ccc(C#N)cc2)cn1,91.3 (inactive),89.1 (inactive)
O=C(CCCCCCC(=O)Nc1ccccc1)NO,86.4 (inactive),56.2 (inactive)
O=C(O)C(Cc1c[nH]c2ccccc12)N1C(=O)c2ccccc2C1=O (stereo not given),86.9 (inactive),84.3 (inactive)
O=C(CCl)Nc1ccc(S(=O)(=O)c2ccc(NC(=O)CCl)cc2)cc1,78.5 (inactive),45 (active)
COc1cc2nc(N3CCCN(C)CC3)nc(NC3CCN(Cc4ccccc4)CC3)c2cc1OC,71 (inactive),23.3 (active)
Cn1cccc1C(=O)N1CCc2cc(C(=O)NO)ccc2C1 [HDAC6 Inhibitor],87 (inactive),91.2 (inactive)
NC(=O)[C@H](CCCN=C(N)CCl)NC(=O)c1ccccc1 [Cl-Amidine (hydrochloride)],104 (inactive),98.5 (inactive)
CCOC(=O)C1=CN(Cc2ccccc2)C=C(C(=O)OCC)C1c1ccccc1,80.7 (inactive),77.6 (inactive)
O=C(/C=C/c1cccc(C(=O)NO)c1)NO,89.2 (inactive),75.4 (inactive)
CC(C)(CNC(=O)c1cccc(-c2noc(C(F)(F)F)n2)c1)c1coc(-c2ccccc2)n1,90.2 (inactive),83.2 (inactive)
N[C@H]1C[C@@H]1c1ccc(-c2cccc(O)c2)cc1,92.2 (inactive),79.4 (inactive)

Structure (SMILES),gametocyte viability (concentration: 1 µM),gametocyte viability (concentration: 10 µM)
Clc1ccc(-c2csc(NN=C3CCCC3)n2)cc1 [CPTH2 (hydrochloride)],98.4 (inactive),83.9 (inactive)
O=C(CCCCCCSc1ccc2ccccc2c1)NO,84.8 (inactive),84.6 (inactive)
CCCC(CCC)C(=O)O [Valproic Acid (sodium salt)],86.9 (inactive),86.4 (inactive)
COc1cc2c(NC3CCN(C4CCCCC4)CC3)nc(N3CCCN(C(C)C)CC3)nc2cc1OCCCN1CCCCC1,75.5 (inactive),13.4 (active)
Nc1nccc2c1ncn2C1C=C(CO)C(O)C1O (stereo not given) [3-Deazaneplanocin A],88.8 (inactive),88.1 (inactive)
CN(C)Cc1ccc(S(=O)(=O)n2ccc(/C=C/C(=O)NO)c2)cc1 [Resminostat (hydrochloride)],94.8 (inactive),77.8 (inactive)
CCOC(=O)NNc1nncc2ccccc12 [Todralazine (hydrochloride)],89.5 (inactive),89.1 (inactive)
CN(C)c1ccc(C(=O)NCCCCCCC(=O)NO)cc1,83.7 (inactive),50.5 (inactive)
O=C(O)CC[C@H](O)C(=O)O [L-α-Hydroxyglutaric Acid (sodium salt)],92.7 (inactive),86.7 (inactive)
O=C([C@@H](Cc1cccc(C(F)(F)F)c1)NS(=O)(=O)c1cc(F)c2c(c1)CCNC2)N1CCCC1 [(R)-PFI-2 (hydrochloride)],85.2 (inactive),77.8 (inactive)
CCCCc1nc2cc(/C=C/C(=O)NO)ccc2n1CCN(CC)CC,76.9 (inactive),62.4 (inactive)
CC(C)(C)c1ccc(C(=O)NC(=S)Nc2ccc(N)cc2)cc1 [Tenovin-3],92.2 (inactive),79.2 (inactive)
CC(C)N(CCCNC(=O)Nc1ccc(C(C)(C)C)cc1)C[C@H]1O[C@@H](n2ccc3c(N)ncnc32)[C@H](O)[C@@H]1O,94.6 (inactive),94.1 (inactive)
O=Nc1ccc(O)c2ncccc12 [5-Nitroso-8-quinolinol],88.4 (inactive),11.5 (active)
O=C(NC[C@H](O)CN1CCc2ccccc2C1)c1ccnc(NC2CCC2)c1,80.7 (inactive),79.5 (inactive)
COc1ccccc1C(=O)Nc1cc2c(cc1N1CCCC1)n(C)c(=O)n2C,79.5 (inactive),65.1 (inactive)
CN1CCC(=C2c3ccccc3C=Cc3ccccc32)CC1 [Cyproheptadine (hydrochloride hydrate)],88.2 (inactive),86.6 (inactive)
CC(=O)SCC(=O)c1ccc(NS(=O)(=O)c2ccc(OCCCN(C)C)cc2)nc1,83.8 (inactive),85.4 (inactive)
Nc1ccn([C@@H]2O[C@H](CO)[C@@H](O)C2(F)F)c(=O)n1 [Gemcitabine],91.5 (inactive),85.8 (inactive)
COc1cc2c(cc1-c1c(C)noc1C)ncc1[nH]c(=O)n([C@H](C)c3ccccn3)c12,91.5 (inactive),97.8 (inactive)
"CC(=O)OCC1OC(n2cnc(N)nc2=O)C(OC(C)=O)C1OC(C)=O (stereo not given) [2',3',5'-triacetyl-5-Azacytidine]",87.3 (inactive),85.8 (inactive)
Nc1ncnc2c1ncn2[C@@H]1O[C@H](C[C@@H](N)CC[C@H](N)C(=O)O)[C@@H](O)[C@H]1O [Sinefungin],88.5 (inactive),85.6 (inactive)
Nc1c(S(=O)(=O)c2ccccc2)c2nc3ccccc3nc2n1-c1ccc(F)cc1,66.8 (inactive),56.6 (inactive)
CNCCN(C)Cc1c[nH]nc1-c1ccc(O[C@H]2C[C@H](OCCC3CCOCC3)C2)cc1,85.5 (inactive),82.4 (inactive)

Structure (SMILES),gametocyte viability (concentration: 1 µM),gametocyte viability (concentration: 10 µM)
O=C(O)CCCc1ccccc1 [Sodium 4-Phenylbutyrate],90.4 (inactive),89.2 (inactive)
CCN(c1cc(-c2ccc(CN3CCOCC3)cc2)cc(C(=O)NCc2c(C)cc(C)[nH]c2=O)c1C)C1CCOCC1,95.1 (inactive),93 (inactive)
COc1ccccc1C(=O)Nc1cc2c(cc1N1CCNC[C@H]1C)n(C)c(=O)n2C,88.2 (inactive),93.7 (inactive)
Nc1ccc(S(=O)(=O)NCCc2ccccc2)cc1,84.2 (inactive),86.3 (inactive)
CN(C)c1ccc(C(=O)NCCCCCC(=O)NO)cc1,76.2 (inactive),52 (inactive)
O=C(CCCCCCC(=O)Nc1ccc(I)cc1)NO [4-iodo-SAHA],88.3 (inactive),67.2 (inactive)
COc1nnc2ccc(N3CCC(c4ccc(OCCN5CCN(C)C(=O)[C@H]5C)cc4)CC3)nn12,93.3 (inactive),90.3 (inactive)
O=C(NCc1ccccc1)c1c(/N=C/c2c(O)ccc3ccccc23)sc2c1CCCC2,103 (inactive),94.2 (inactive)
CC1(C)C(=O)NC2=C1C(=O)C(=O)c1ccccc12,88.9 (inactive),85.2 (inactive)
CC(NC(=O)c1ccccc1/N=C/c1c(O)ccc2ccccc12)c1ccccc1 (stereo not given) [Sirtinol],102 (inactive),95 (inactive)
Cn1c(=O)cc(C(=O)Nc2ccc3c(c2)OCCO3)c2ccccc21,82.8 (inactive),86.7 (inactive)
O=C(O)c1ccc(CN2CCC(CN[C@@H]3C[C@H]3c3ccccc3)CC2)cc1,86.7 (inactive),88.4 (inactive)
O=C(O)CNC(=O)C(=O)O [N-Oxalylglycine],87.3 (inactive),85.3 (inactive)
C#CCC(CCCCCC)C(=O)O (stereo not given) [2-hexyl-4-Pentynoic Acid],89.2 (inactive),95.4 (inactive)
CC1CC/C(=N\Nc2nc(-c3ccc(Cl)cc3)cs2)C1 (stereo not given) [CPTH6 (hydrobromide)],86.6 (inactive),82.2 (inactive)
CCCCOc1ccc(CC(=O)NO)cc1 [Bufexamac],85 (inactive),94.8 (inactive)
COc1cc(O)c2c(c1)oc(=O)c1c3cc(O)c(O)cc3oc21 [Wedelolactone],89.6 (inactive),81.5 (inactive)
C/C(=N\NC(=O)c1cccc(S(=O)(=O)N2CCOCC2)c1)c1cc(Cl)ccc1O,89.1 (inactive),85.8 (inactive)
COc1cc2c(cc1NS(=O)(=O)c1ccc(Br)cc1C)n(C)c(=O)n2C,89 (inactive),86.4 (inactive)
O=C1C(=Cc2cccnc2)C(=O)c2ccccc21,79.2 (inactive),80.2 (inactive)
O=C(NO)c1cccc(C(=O)NCCc2ccccc2)c1,98.3 (inactive),64.6 (inactive)
COc1cc(-c2cn(C)c(=O)c3cnccc23)c(OC)cc1CN(C)C,86.9 (inactive),85.8 (inactive)
